Screening data as filed in PubChem BioAssay.
Shown are actives, neighbours in structure and some others; about 8% of the full set was active somewhere.
KB-V1 MDR tox = qHTS assay for MDR1-selective chemotherapeutics: Primary screen using the drug-selected MDR subline cells KB-V1; KB-V1 MDR cells viability, CellTiter-Glo, 72 h; AID 1347076, 2019; 3.4% of 400,000 active; Potency, µM (doses to about 46.1 µM), most hits filed as cytotoxic; further: on the % scale 0 is the no-effect control and ±100 the full control effect; nearly all actives have a fitted effect of over 60% in size
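Cells of the MDR subline KB-V1 are plated, dosed with compound at multiple concentrations, and incubated 72 h at 37 degrees C; CellTiter-Glo is then added and luminescence read after 10 min.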
HT1080 IDH1KD tx = qHTS for induction of synthetic lethality in tumor cells producing 2HG: qHTS for the HT-1080-IDH1KD cell line. HT-1080 IDH1 knockdown viability, ATP luminescence, 48 h. 2% of 360,000 active. Potency, µM (series often up to 46.1 µM), for inactives: top-dose activity, negative = toxicity, usual class: cytotoxic;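 further: 0% = DMSO wells and -100% = cell-free medium wells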
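Assay cells: HT-1080 with IDH1 knockdown, 750 per well, RPMI/5% FBS. Exposure: 48 h at 37 °C following 2 h pre-incubation. Read: CellTiter-Glo luminescence; fitted concentration-response, curve class assigned.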
SW480 rerep = A quantitative high throughput screen for small molecules that induce DNA re-replication in SW480 colon adenocarcinoma cells; 1.8% of 340,000 active; Potency, µM (doses to about 46.1 µM), for inactives: at the highest dose re-replication activation, hits mostly activators; SW480 DNA re-replication, Hoechst DNA content imaging, 48 h; further: % of control where 0% means no effect; nearly all actives have a fitted effect of over 55% in size
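DNA re-replication was detected as more nuclei of elevated Hoechst intensity after 48 hr exposure to compound (23 nL pinned per well of 250 cells).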
KB-3-1 cytotox = qHTS assay for MDR1-selective chemotherapeutics: Primary screen using the parental adenocarcinoma cell KB-3-1 | KB-3-1 viability, CellTiter-Glo ATP luminescence, 72 h | Potency, µM (titrated, usually from 46.1 µM), hits mostly cytotoxic | 1.4% of 400,000 active; further: on the % scale 0 is the no-effect control and ±100 the full control effect; nearly all actives have a fitted effect of over 60% in size
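KB-3-1 parental drug-naive adenocarcinoma cells in DMEM/10% FBS, incubated 72 h at 37 C with pin-transferred compounds across a concentration series. Viability by CellTiter-Glo luminescence; concentration-response curves fitted after normalization.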
MCF10A rerep = A quantitative high throughput screen for small molecules that induce DNA re-replication in MCF 10a normal breast cells; 2.9% of 350,000 active; MCF 10A DNA re-replication, Hoechst nuclear intensity, 48 h; Potency, µM (highest dose often 46.1 µM), for inactives: top-dose activity, positive = re-replication, most hits filed as activators; further: % of control where 0% means no effect; nearly all actives have a fitted effect of over 50% in size
HT1080-NT tox = qHTS for induction of synthetic lethality in tumor cells producing 2HG: qHTS for the HT-1080-NT fibrosarcoma cell line | HT-1080-NT fibrosarcoma viability, CellTiter-Glo ATP luminescence, 48 h | Potency, µM (top dose mostly 46.1 µM), without a hit: at the highest dose activity, negative = less viability, actives largely listed as cytotoxic | 1.6% of 360,000 active;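 further: NT is the 2HG producing partner of a matched IDH1 knockdown line; 0% = DMSO-treated cells and -100% = media-only wells without cells; nearly all actives have a fitted effect of over 55% in size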
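Viability of the 2HG-overproducing fibrosarcoma line after 48 hours of compound exposure at 37 degrees C was determined by luminescence with CellTiter-Glo, and concentration-effect curves were then fitted and categorized.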
Starred values were filed as active, the others as inactive; i = inactive; ? = inconclusive; nt = no result shown; [ ] = remark or other dose. The call rests on the fitted dose curve; in most records, active means well fitted curve in the direction sought with a large enough effect; inconclusive means small, poorly fitted or top-dose-only effect, or another doubt; inactive means no such curve, though single readings can be large; an effect the other way counts as inactive or inconclusive. Potency means the concentration at half of the fitted maximal effect.

SMILES | KB-V1 MDR tox | HT1080 IDH1KD tx | SW480 rerep | KB-3-1 cytotox | MCF10A rerep | HT1080-NT tox
c1ccc(N2N=C(c3cccs3)CC2c2ccco2)cc1 (configuration not stated) | i | -7.1% | 8.2µM* | i | 8.2µM* | -4.2%
Nc1ccc(Br)cc1C(=O)O | i | -2.0% | -7.2% | i | -7.3% | 1.6%
Cn1c(SCC(=O)N/N=C/c2cccs2)nc2ccccc21 | i | 1.9% | 0.1% | i | -2.4% | 1.8%
O=C(NCc1ccco1)c1cccc2c1C(=O)c1ccc(/C=C/c3ccccc3)cc1S2(=O)=O | i | ? | ? | ? | 9.2µM* | ?
O=C1C2=C(Nc3ccccc3SC2c2ccco2)c2ccccc21 (configuration not stated) | i | -25.8% | 6.2% | i | 16.4µM* | -29.0%
CCN(CC)C(=O)[C@H]1CC(CC(=O)NCCC2=CCCCC2)C(=O)N2CCc3c([nH]c4ccccc34)[C@]12C (some centres not stated) | i | -10.7% | ? | i | 3.1% | -1.4%
CCCCC[C@H](C)N1C[C@H](COCc2ccccc2)Oc2cc(N3CCC[C@H]3CO)ccc2S1(=O)=O | ? | ? | nt | i | nt | ?
CC(=O)Oc1cccc(C)c1 | nt | nt | 4.3% | nt | -1.1% | nt
COC(=O)c1sc(NC(=S)NC(=O)c2cccc(Br)c2)nc1C | i | 1.0% | -3.4% | i | 2.6% | -0.3%
COc1ccc2cc(CNCCOCCOCCNCc3ccc4cc(OC)ccc4c3)ccc2c1 | 9.2µM* | 16.4µM* | 23.1% | 7.31µM* | 7.31µM* | ?
CC(C)c1ccc(/C=C/C(=O)NC(=S)Nc2ccc(CN3CCOCC3)cc2)cc1 | ? | ? | 22.8% | i | 23.1µM* | ?
COc1cccc(/C=N/NC(=O)c2[nH]nc3c2CCc2ccccc2-3)c1 | ? | 2.06µM* | ? | 10.3µM* | ? | 3.66µM*
O=C1CC(SCCc2nc3ccccc3[nH]2)C(=O)N1c1ccc(F)c(Cl)c1 (configuration not stated) | ? | 0.9% | -2.7% | i | 5.8% | 3.4%
O=C(/C=C\c1ccco1)Oc1cccc2cccnc12 | i | 14.6µM* | -12.5% | ? | ? | ?
COc1ccc(NC(=O)CN2CCN(S(=O)(=O)c3ccc(Br)cc3)CC2)cc1 | i | nt | nt | i | nt | nt
COc1cc(/C=C/c2cc[n+](C)cc2)ccc1OCC(=O)Nc1ccc(Cl)c(Cl)c1 | i | 23.1µM* | ? | ? | ? | ?
Cc1ccc(S(=O)(=O)N2c3ccccc3OCC2c2ccccc2)cc1 (configuration not stated) | ? | ? | ? | ? | 16.4µM* | ?
CCOC(=O)C1CCCN(S(=O)(=O)c2ccc3c(c2)oc(=O)n3C)C1 (configuration not stated) | i | nt | nt | ? | nt | nt
CC(=O)N1CCc2cc(S(=O)(=O)NCCC(=O)N3CCN(Cc4ccccc4)CC3)ccc21 | 16.4µM* | -4.6% | 2.5% | ? | 25.9% | -24.5%
Cc1nnsc1C(=O)N/N=C/c1ccccc1 | i | 23.8% | -12.5% | i | -34.1% | 8.2%
O=c1ccc2ccccc2c2ccccc12 | ? | 5.8µM* | nt | 8.2µM* | nt | 8.2µM*
Cc1cc(C(=O)N(C)Cc2ccc(Br)cc2)no1 | i | 0.3% | 2.2% | i | -5.3% | 3.5%
CCOc1cc(/C=N/Nc2nc(-c3cccc(S(=O)(=O)N4CCCC4)c3)cs2)ccc1O | 13µM* | -3.3% | 3.4% | i | ? | -2.2%
CCOC(=O)N1CCN(Cc2nc(-c3ccc(Cl)cc3)no2)CC1 | i | -4.5% | -2.7% | i | 1.8% | -15.0%
COc1ccc(OC)c(/C=C/C(=O)c2ccc3c(c2)OCCO3)c1 | ? | ? | 7.5% | ? | 20.6µM* | ?
SMILES | KB-V1 MDR tox | HT1080 IDH1KD tx | SW480 rerep | KB-3-1 cytotox | MCF10A rerep | HT1080-NT tox
C=CCn1c(SCc2c(C)noc2C)nc2sc(C)c(C)c2c1=O | i | 11.2µM* | ? | i | 23.1µM* | 15.8µM*
Cn1c(=O)c2c(nc(Cl)n2CCOc2ccccc2)n(C)c1=O | i | 6.4% | 9.2µM* | i | 4.4% | 10.5%
COCC(=O)Nc1ncc(S(=O)(=O)c2ccc([N+](=O)[O-])cc2)s1 | i | -15.7% | -5.9% | i | 9.0% | 0.0%
CCc1ccc(-c2nc(CSCC(=O)NCCCN3CCCC3=O)c(C)o2)cc1 | 16.4µM* | -3.7% | -3.8% | i | 18.0% | -0.8%
OC[C@@H]1CN(Cc2ccc(-c3ccccc3)cc2)C[C@H](n2cnc3c(NC4CCC4)ncnc32)O1 | ? | 16.4µM* | nt | ? | nt | 13µM*
C/C(=N\NC(=O)c1c(Cl)c(C)nn1C)c1ccc(NC(=O)COc2ccc(Cl)cc2C)cc1 | i | 3.6% | -1.1% | i | 20.6µM* | 0.9%
COc1cccc(CC(=O)OCC(=O)NC2CCCCCC2)c1 | i | 3.5% | -15.5% | i | 2.8% | 26.1%
CN1CCc2c(OCC(=O)N3N=C(c4cccs4)CC3c3ccc(F)cc3)cccc2C1=O (configuration not stated) | i | ? | 22.1% | ? | -7.7% | 23.1µM*
COc1ccccc1NC(=O)N(C)C[C@@H]1Oc2ncc(Br)cc2C(=O)N([C@H](C)CO)C[C@@H]1C | i | 11.2% | nt | i | nt | 1.1%
Cc1cccc(-c2cc(-c3ccccc3)nc(SCC(=O)Nc3ccccc3)c2C#N)c1 | i | nt | nt | i | nt | nt
CCN(CC)S(=O)(=O)c1cc(OC)ccc1N=Nc1ccc(O)c2ncccc12 | i | ? | ? | i | 5.1% | ?
COc1ccc(CCNc2nc(-c3ccco3)cc(C(F)(F)F)n2)cc1OC | i | -4.6% | -6.3% | i | 1.7% | -10.9%
Cc1ccc(S(=O)(=O)NCCCNS(=O)(=O)c2ccc(C)cc2)cc1 | 14.6µM* | 0.3% | -2.3% | i | 0.9% | 6.6%
